Results reported in PubChem BioAssay (Tox21).
Inconclusive results are not listed. Where a call stands in place of a potency, no number is given. Activity calls are given as the source filed them. Calls follow the shape of the dose curve; as a rule, active = well fitted cell-killing curve with a large enough effect in the repeat runs; inconclusive = weak or mixed curves, or effect the other way; inactive = flat fitted curve, though single readings scatter.

Experiment: Nuclear factor erythroid 2-related factor 2/antioxidant responsive element (Nrf2/ARE) small molecule agonists: qHTS cell viability counter screen in human keratinocytes (AID 1919968); also: nearly all actives have a fitted effect of over 55% in size
Settings: KeratinoSens HaCaT ARE cells viability, CellTiter-Fluor, 24 h; series mostly up to 92.4 µM
From the text: U.S. Tox21 Program National Center for Advancing Translational Sciences [NCATS] Division of Preclinical Innovation [DPI] U.S. Environmental Protection Agency [EPA] National Institutes of Environmental Health Sciences [NIEHS] National Toxicology Program [NTP] U.S. Food and Drug Administration [FDA] Tox21 Assay Overview: Oxidative stress has been implicated in the pathogenesis of a variety of diseases ranging from cancer to neurodegeneration. The antioxidant response element (ARE) signaling pathway plays an important role in the amelioration of oxidative stress. The KeratinoSens (Givaudan, Switzerland) is an in vitro test method which quantifies luciferase induction as a measure of activation of Keap1-Nrf2-antioxidationt/electrophile response element (ARE) dependant pathway in HaCaT human keratinocytes stably transfected with a selectable plasmid. The KeratinoSens assay is a cell-based assay with a reporter cell line to detect potential skin sensitizers by their ability to induce the Nrf2/ARE-response. The activation of the report gene under culture conditions can be detected by ONE-Glo Luciferase Assay System (Promega, Madison, WI). This cell line has been used to screen the Tox21 10K compound library to identify agonists that induce oxidative stress. The cytotoxicity of the Tox21 compound library against the KS-ARE cell line was tested in parallel by measuring the cell viability using CellTiter- Fluor assay system (Promega, Madison, WI) in the same wells.
Tox21 Assay Protocol Summary: HaCaT derived cell line KeratinoSens were dispensed at 1,500 cells/5uL/well in 1536-well white wall/solid bottom plates using a Multidrop Combi (ThermoFisher Scientific, Waltham, MA) dispenser. After the assay plates were incubated at 37 C/5% CO2 for 5 h, 23 nL of compounds dissolved in DMSO, positive controls or DMSO only was transferred to the assay plate by a pintool workstation (Kalypsys, San Diego, CA). The plates were incubated at 37 C/5% CO2 for 23 h, followed by addition of 1uL/well of CellTiter-Fluor reagent into the assay plates using a Flying Reagent Dispenser (Aurora Discovery, San Diego, CA) for cell viability readout that measures cytotoxicity. After 1 h incubation at 37 C/5% CO2 the fluorescence intensity was measured using a ViewLux (PerkinElmer, Shelton, CT) plate reader.
Potency is read from the fitted curve at half-maximal effect.

Structure (SMILES) | Potency | activity change, negative = cytotoxicity
CCCCCCBr | inactive | 
N#Cc1c(-c2ccc(Cl)cc2)[nH]c(C(F)(F)F)c1Br | 10.9 µM (active) | 
CC(CC(C(N)=O)(c1ccccc1)c1ccccc1)N(C)C (stereo not given) | inactive | 
Nc1cc(Cl)ccc1Cl | inactive | 
COc1ccc(-c2ccccc2)cc1NNC(=O)OC(C)C | inactive | 
CC(Cc1ccc(C(C)(C)C)cc1)CN1C[C@@H](C)O[C@@H](C)C1 (stereo not given in full) | inactive | 
N#CCc1ccc(Cl)cc1 | inactive | 
COC(=O)N(OC)c1ccccc1COc1ccn(-c2ccc(Cl)cc2)n1 | inactive | 
Cc1ccccc1 | inactive | 
CCc1ccc(C2CCNCC2)cc1 | inactive | 
N#CSCc1ccccc1 | inactive | 
O=C1CC[C@@]2(O)[C@H]3Cc4ccc(O)c5c4[C@@]2(CCN3CC2CC2)[C@H]1O5 | inactive | 
C[N+](C)(C)CC1CO1 (stereo not given) | inactive | 
Clc1ccc(CCC(Cn2ccnc2)Sc2c(Cl)cccc2Cl)cc1 (stereo not given) | 29.8 µM (active) | 
C=C(C)C(=O)OCCCCOC(=O)C(=C)C | inactive | 
CC(=O)OC1(c2ccccc2)CCN(CCc2ccccc2)CC1 | inactive | 
CC[C@@H](CO)NC(=O)[C@@H]1C=C2c3cccc4c3c(cn4C)C[C@H]2N(C)C1 | inactive | 
C=CC(=O)[O][Sn]([CH2]CCC)([CH2]CCC)[CH2]CCC | 0.969 µM (active) | 
C=CC(C)(CCC=C(C)C)OC(=O)c1ccccc1N (stereo not given) | inactive | 
COP(=O)(OC)O/C(=C\Cl)c1cc(Cl)c(Cl)cc1Cl | inactive | 

Structure (SMILES) | Potency | activity change, negative = cytotoxicity
ClC(Cl)=C(Cl)Cl | inactive | 
CC(C)(C)C(O)C(Oc1ccc(Cl)cc1)n1cncn1 (stereo not given) | inactive | 
CC(Cc1ccc2c(c1)OCO2)NO (stereo not given) | inactive | 
CCN(CC)C(=O)[C@@H]1C=C2c3cccc4[nH]cc(c34)C[C@H]2N(C)C1 | inactive | 
O=C(O)COc1ccc(Cl)cc1 | inactive | 
[As]#[In] | inactive | 
CN(C)C(=O)Nc1cccc(OC(=O)NC(C)(C)C)c1 | inactive | 
CC(C)[C@H](C(=O)O[C@H](C#N)c1cccc(Oc2ccccc2)c1)c1ccc(Cl)cc1 | inactive | 
NC(=O)CS(=O)C(c1ccccc1)c1ccccc1 (stereo not given) | inactive | 
O=S1(=O)OCCO1 | inactive | 
CCCCCCC[CH2][Sn]([Cl])([Cl])[CH2]CCCCCCC | 30.6 µM (active) | 
CC(O)(CS(=O)(=O)c1ccc(F)cc1)C(=O)Nc1ccc(C#N)c(C(F)(F)F)c1 (stereo not given) | inactive | 
[Cl][Hg][c]1ccccc1 | 2.73 µM (active) | 
Clc1ccccc1 | inactive | 
CN(C)C1CCCCC1 | inactive | 
CC(=O)[O-].CC(=O)[O-].CC(=O)[O-].[Sb+3] |  | 0.851% [at 3.27 µM] (inactive)
NC(=O)C(Cl)(Cl)Cl | inactive | 
Clc1cc2c(cc1Cl)Oc1cc(Cl)c(Cl)cc1O2 |  | 5.41% [at 0.349 µM] (inactive)
O=c1oc2ccccc2c(O)c1Cc1c(O)c2ccccc2oc1=O | inactive | 
Clc1ccccc1-c1ccccc1Cl | 55.3 µM (active) | 
